# Laboratory results: ChEMBL document CHEMBL3988442, “University of Dundee, Small-Polar-MMV Screening Library” (2021)
# For some of these results: Results with a measured potency or affinity are listed apart.
# How the values were obtained:
# Set-up in all cases: scale not given: direction of the effect not stated beside the values
# [1] = molecular target: Protein translocase subunit SecA (Escherichia coli (strain K12)) (UniProt P10408); test: Assay to Identify E. coli SecA ATPase Inhibitors; format: functional; details: 30 µM
# [2] = molecular target: T1, Ubiquitin-activating enzyme e1, putative (Leishmania donovani (strain BPK282A1)) (UniProt E9BSI1); test: Leishmania donovani Ubiquitin Activating Enzyme (LdE1); format: functional; details: 30 µM
# T1 sequence (whole entry): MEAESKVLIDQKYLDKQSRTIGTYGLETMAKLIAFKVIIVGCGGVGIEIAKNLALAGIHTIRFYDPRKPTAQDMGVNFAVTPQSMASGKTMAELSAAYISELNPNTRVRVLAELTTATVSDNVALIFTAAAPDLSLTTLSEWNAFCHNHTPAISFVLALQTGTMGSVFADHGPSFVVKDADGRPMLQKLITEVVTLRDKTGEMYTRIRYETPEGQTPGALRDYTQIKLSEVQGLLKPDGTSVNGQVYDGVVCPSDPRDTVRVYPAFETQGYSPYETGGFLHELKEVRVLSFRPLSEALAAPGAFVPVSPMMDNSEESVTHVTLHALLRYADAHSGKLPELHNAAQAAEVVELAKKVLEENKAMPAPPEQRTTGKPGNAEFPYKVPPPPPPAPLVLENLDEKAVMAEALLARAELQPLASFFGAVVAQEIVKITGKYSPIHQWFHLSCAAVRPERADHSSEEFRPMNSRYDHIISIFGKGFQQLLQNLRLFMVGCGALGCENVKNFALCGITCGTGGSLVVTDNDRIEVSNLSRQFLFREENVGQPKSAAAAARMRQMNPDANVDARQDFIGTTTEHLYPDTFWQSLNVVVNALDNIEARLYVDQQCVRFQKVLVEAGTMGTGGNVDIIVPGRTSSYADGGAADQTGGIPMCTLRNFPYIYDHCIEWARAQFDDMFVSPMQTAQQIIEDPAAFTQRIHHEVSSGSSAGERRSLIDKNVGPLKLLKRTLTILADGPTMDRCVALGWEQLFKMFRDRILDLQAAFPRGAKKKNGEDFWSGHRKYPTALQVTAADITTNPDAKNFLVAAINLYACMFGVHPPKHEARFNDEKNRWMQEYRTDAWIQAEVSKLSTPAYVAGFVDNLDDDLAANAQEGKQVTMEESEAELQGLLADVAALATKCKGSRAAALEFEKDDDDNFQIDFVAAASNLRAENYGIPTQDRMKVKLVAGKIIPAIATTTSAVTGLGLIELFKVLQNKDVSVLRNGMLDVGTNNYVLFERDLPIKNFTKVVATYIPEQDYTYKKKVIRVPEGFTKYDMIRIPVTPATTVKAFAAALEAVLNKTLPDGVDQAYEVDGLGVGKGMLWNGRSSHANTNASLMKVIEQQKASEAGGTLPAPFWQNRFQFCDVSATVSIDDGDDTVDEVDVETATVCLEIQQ
# [3] = molecular target: AMP-activated protein kinase, AMPK (Homo sapiens) (UniProt P54646+O43741+P54619+Q9UGJ0+Q9Y478+Q13131+Q9UGI9); test: AMP-dependent Kinase enzyme assay. An in vitro enzyme assay that detects ADP turnover that is directly proportional to AMPK activity. This uses naive AMPK that is activated during the assay with MK-8722; format: functional; details: 30 µM
# [4] = molecular target: Sialic acid-binding Ig-like lectin 9 (Homo sapiens) (UniProt Q9Y336); test: Hs-Siglec9 ALPHAscreen SOP 20170721; details: 10 µM
# Trypanosoma cruzi = test: Trypanosoma cruzi phosphomannomutase and mannose-1-phosphate guanylyltransferase assay; format: functional; details: 10 µM
# [5] = molecular target: T2, Arginase-2, mitochondrial (Homo sapiens) (UniProt P78540); test: in vitro enzyme assay to detect the production of urea directly proportional to the activity of Arginase II; format: functional; details: 33.3 µM; also: in the data most compounds retested in dose-response had high values
# T2 sequence (whole entry): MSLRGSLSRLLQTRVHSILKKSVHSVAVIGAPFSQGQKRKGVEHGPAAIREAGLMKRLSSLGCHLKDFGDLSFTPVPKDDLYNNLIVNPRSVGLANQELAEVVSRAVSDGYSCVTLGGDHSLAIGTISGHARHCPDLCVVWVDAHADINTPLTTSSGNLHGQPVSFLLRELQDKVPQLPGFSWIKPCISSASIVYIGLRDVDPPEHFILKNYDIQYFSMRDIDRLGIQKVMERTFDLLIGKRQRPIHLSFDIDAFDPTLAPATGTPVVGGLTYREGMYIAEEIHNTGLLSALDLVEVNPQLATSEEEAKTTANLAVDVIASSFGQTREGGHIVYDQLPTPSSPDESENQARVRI
# [6] = molecular target: T3, Proteasome subunit beta (Trypanosoma cruzi) (UniProt O96673); test: Trypanosoma cruzi proteasome chymotrypsin-like activity (TcProtChymo) assay.; also: in the data most compounds retested in dose-response had high values; format: functional; details: 9.37 µM
# T3 sequence (whole entry): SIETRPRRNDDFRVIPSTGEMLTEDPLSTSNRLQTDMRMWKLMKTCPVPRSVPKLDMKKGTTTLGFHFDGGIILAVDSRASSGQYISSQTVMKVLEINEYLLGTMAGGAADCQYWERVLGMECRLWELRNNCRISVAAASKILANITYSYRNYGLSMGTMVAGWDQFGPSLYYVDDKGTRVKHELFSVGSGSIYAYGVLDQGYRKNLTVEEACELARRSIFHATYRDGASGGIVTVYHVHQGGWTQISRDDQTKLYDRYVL
# Homo sapiens = species: Homo sapiens; test: To identify inhibition of the IFN signalling (Jak-Stat) pathway via expression of an eGFP reporter gene under the control of an IFN-stimulated response element (ISRE) containing MxA promoter.; format: functional; details: 30 µM
# [7] = molecular target: T4, Tyrosyl-tRNA synthetase, putative (Trypanosoma cruzi (strain CL Brener)) (UniProt Q4DSP6); test: Trypanosoma cruzi tyrosyl tRNA synthetase (TcYRS) _High Tyrosine SOP; format: functional; details: 30 µM; also: in the data most compounds retested in dose-response had high values
# T4 sequence (whole entry): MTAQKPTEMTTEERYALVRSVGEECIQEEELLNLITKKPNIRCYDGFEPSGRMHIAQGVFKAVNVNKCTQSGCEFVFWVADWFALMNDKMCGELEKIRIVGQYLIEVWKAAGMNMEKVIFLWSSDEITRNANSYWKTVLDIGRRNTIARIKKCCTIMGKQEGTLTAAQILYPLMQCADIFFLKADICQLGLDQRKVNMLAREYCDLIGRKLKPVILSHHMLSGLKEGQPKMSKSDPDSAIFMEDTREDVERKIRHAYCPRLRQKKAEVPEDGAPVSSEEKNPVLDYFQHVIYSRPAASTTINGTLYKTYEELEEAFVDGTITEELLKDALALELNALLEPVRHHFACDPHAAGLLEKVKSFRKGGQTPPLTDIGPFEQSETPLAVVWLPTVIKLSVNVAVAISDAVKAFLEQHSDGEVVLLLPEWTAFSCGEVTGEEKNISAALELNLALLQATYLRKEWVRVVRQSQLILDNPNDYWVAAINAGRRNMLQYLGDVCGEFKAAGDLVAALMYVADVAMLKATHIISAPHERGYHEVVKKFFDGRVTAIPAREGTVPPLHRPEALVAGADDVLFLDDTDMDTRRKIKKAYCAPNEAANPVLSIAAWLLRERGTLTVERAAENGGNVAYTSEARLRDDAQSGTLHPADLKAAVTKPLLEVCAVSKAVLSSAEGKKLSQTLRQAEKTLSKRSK
# [8] = molecular target: T4, Tyrosyl-tRNA synthetase, putative (Trypanosoma cruzi (strain CL Brener)); test: Trypanosoma cruzi tyrosyl tRNA synthetase (TcYRS) SOP; format: functional; details: 30 µM
# [9] = molecular target: Chromo domain-containing protein 1 (Saccharomyces cerevisiae (strain ATCC 204508 / S288c) (Baker's yeast)) (UniProt P32657); test: ScCHD-1 Enzyme Inhibition Assay; format: functional; details: 30 µM; also: in the data most compounds retested in dose-response had high values
# Chromo domain-containing protein 1 (Saccharomyces cerevisiae (strain ATCC 204508 / S288c) (Baker's yeast)), sequence (P32657 whole entry, the tested form may be a part): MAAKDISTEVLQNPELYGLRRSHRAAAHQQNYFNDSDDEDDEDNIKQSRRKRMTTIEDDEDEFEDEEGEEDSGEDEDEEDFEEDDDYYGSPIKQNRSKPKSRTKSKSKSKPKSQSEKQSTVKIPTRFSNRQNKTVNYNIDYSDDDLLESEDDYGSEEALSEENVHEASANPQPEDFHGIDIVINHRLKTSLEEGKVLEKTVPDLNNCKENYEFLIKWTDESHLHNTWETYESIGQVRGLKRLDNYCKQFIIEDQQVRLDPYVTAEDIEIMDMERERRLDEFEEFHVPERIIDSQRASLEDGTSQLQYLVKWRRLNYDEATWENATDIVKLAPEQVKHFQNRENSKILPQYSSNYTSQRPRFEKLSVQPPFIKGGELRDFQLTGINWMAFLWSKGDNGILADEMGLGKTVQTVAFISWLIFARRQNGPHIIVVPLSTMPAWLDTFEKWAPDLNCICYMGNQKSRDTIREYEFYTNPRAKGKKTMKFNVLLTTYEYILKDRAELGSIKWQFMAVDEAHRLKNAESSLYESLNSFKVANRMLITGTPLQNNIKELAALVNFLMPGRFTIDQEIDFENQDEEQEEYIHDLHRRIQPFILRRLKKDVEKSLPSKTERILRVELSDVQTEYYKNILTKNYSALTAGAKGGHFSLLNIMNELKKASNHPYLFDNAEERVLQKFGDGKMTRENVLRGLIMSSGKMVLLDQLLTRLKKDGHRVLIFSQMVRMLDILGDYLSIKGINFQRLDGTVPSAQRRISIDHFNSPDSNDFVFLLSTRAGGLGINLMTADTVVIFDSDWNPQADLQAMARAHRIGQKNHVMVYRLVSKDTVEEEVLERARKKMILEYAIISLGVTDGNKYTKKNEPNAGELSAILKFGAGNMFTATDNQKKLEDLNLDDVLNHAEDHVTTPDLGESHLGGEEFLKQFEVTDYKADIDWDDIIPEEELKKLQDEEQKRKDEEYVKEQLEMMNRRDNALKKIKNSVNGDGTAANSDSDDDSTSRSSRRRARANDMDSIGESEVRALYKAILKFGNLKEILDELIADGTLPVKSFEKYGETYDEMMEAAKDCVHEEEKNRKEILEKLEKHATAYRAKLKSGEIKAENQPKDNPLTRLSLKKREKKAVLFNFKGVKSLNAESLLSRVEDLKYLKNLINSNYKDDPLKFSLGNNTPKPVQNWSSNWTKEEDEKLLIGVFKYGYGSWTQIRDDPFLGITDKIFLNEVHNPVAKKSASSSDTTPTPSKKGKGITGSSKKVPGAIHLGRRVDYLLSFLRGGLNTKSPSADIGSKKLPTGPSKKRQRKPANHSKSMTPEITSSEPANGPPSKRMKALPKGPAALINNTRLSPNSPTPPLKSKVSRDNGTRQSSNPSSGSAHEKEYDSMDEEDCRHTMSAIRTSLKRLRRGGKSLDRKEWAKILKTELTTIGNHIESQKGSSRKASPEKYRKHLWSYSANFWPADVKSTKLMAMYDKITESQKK
# Protein translocase subunit SecA (Escherichia coli (strain K12)), sequence (P10408 whole entry): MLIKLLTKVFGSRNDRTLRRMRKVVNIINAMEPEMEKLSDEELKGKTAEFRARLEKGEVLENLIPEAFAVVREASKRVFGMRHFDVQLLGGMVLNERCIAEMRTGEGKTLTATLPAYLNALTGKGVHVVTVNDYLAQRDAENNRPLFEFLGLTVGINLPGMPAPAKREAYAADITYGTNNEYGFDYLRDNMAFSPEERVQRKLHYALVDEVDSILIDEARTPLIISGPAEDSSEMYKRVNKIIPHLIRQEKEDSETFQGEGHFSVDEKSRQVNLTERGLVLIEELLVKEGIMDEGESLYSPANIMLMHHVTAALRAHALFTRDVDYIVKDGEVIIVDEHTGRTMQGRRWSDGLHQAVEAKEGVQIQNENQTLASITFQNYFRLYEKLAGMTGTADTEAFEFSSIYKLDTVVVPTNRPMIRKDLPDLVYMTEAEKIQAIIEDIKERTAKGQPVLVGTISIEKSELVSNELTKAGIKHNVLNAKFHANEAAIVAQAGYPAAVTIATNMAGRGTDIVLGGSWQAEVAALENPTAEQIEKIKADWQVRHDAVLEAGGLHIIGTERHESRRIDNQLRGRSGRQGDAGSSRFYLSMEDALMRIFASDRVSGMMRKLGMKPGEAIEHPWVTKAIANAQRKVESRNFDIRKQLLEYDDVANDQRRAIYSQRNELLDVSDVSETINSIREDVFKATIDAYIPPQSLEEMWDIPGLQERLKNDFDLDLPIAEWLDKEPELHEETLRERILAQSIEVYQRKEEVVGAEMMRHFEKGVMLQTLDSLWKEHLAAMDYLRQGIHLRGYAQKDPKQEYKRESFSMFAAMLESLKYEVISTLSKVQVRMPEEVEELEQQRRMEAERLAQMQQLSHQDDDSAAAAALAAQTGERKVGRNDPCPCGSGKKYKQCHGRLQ
# Sialic acid-binding Ig-like lectin 9 (Homo sapiens), sequence (Q9Y336 whole entry): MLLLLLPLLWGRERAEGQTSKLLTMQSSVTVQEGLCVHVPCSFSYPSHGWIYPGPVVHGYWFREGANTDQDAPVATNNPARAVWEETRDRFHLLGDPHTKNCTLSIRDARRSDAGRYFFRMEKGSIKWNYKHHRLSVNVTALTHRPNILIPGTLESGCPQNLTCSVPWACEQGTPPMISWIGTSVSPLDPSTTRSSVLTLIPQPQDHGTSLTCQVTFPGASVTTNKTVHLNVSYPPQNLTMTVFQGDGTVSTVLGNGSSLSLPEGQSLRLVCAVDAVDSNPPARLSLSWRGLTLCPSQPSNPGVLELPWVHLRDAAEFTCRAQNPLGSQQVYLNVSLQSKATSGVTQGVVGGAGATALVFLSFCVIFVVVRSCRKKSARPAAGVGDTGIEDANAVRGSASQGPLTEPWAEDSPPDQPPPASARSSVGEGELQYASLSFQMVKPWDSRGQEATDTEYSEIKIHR
SMILES,Percent Effect [1] [%],Percent Effect [2] [%],Percent Effect [3] [%],Percent Effect [4] [%],Percent Effect (Trypanosoma cruzi) [%],Percent Effect [5] [%],Percent Effect [6] [%],Percent Effect (Homo sapiens) [%],Percent Effect [7] [%],Percent Effect [8] [%],Percent Effect [9] [%]
COC1CCN(C(=O)CCc2c(C)nc3ccnn3c2C)CC1,-0.424,5.26,1.13,-0.445,-3.64,5.4,1.95,-10.2,4.43,6.17,5.83
CC(=O)N1CCC(Oc2ccc(C#N)cn2)CC1,-4.01,8.22,1.71,12.9,2.94,7.27,4.44,11.1,4.3,12.5,-5.65
CC(C)CCN1CN=C(NS(=O)(=O)c2ccc(F)cc2)NC1,-1.41,6.67,4.23,1.92,-1.38,-9.33,9.61,-4.88,5.29,10.3,-8.81
Cc1cnn(CC2CCCCN2C(=O)c2ccc3[nH]nnc3c2)c1 (stereo not given),-3.72,13,5.5,1.47,-2.25,2.32,14.3,22.2,6.67,9.41,-11.2
CCc1nc(CN(C(C)=O)C2CCN(CCc3cnn(C)c3)C2)no1 (stereo not given),-2.36,27.9,-1.95,-9.07,-0.85,3.04,0.901,22.4,-19.2,16.5,-7.18
CCc1nc(C2CCCN(C(=O)CCn3ccccc3=O)C2)no1 (stereo not given),-2.1,0,-7.52,-0.82,8.08,-1.15,1.34,-13.7,-0.49,0,2.66
c1cnn(CCNCc2nnc(C3CC3)o2)c1,-2.66,27.9,-5.53,-12.3,1.42,-2.66,9.91,11.1,7.39,24.1,-13.5
CCCC(C)CN1CCC(n2cc(CCCO)nn2)CC1 (stereo not given),-3.6,4.17,-2.5,0.0396,1.46,1.32,2.28,-7.18,4.21,5.13,0.69
OC(COCc1cccs1)CN1CCC(c2ccn[nH]2)CC1 (stereo not given),0.446,15.2,-3.7,-4.14,-8.03,3.42,8.6,16.3,-2.46,8.86,-3.55
O=C(NCCCN1CCOCC1)c1cc(-c2ccco2)[nH]n1,-3.38,8.22,-11,10.3,-0.794,2.4,11.2,0.231,11.5,28.4,-2.57
CCc1nsc(NC2CCCn3nc(COC)nc32)n1 (stereo not given),-4.32,13.3,-5.77,21.4,4.77,16.7,9.94,7.13,3.83,13.6,-6.59
CNc1cc(C)nc(C2CN(Cc3cc[nH]n3)CCO2)c1 (stereo not given),-2.72,1.35,11.4,-2.27,-7.51,-6.26,-0.156,-17.5,0,3.9,-10.1
CC(C)n1ccnc1C1CCN(Cc2ccc(Cl)s2)CC1,-4.43,7.79,1.43,13.8,7.96,6.9,6.99,9.49,8.6,16.1,-1.15
Cc1cnn(CC2CCCN2C(=O)c2cc3ccccc3[nH]c2=O)c1 (stereo not given),-8.51,7.79,-12.6,-10,-5.97,-1.9,8.49,15,1.91,7.06,-15.3
COc1cc(CNC(=O)NCc2c(C)cc(C)[nH]c2=O)ccc1C,-6.17,7.89,-0.139,4.36,5.64,1.15,11.9,6.94,2.45,12.2,-9.57
Cc1nc(C2CCCN2CC(=O)N2CCCc3ccccc32)no1 (stereo not given),-2.99,-13.2,-3.99,5.27,6.77,3.45,0,6.64,4.41,4.88,-4.73
O=C(NC1CC1)[C@@H]1CCO[C@@H]2CCN(C3CCOCC3)C[C@@H]21,1.01,2.6,-0.255,5.79,6.98,-13.8,3.49,-21.6,1.07,1.24,-7.95
Fc1ccc(CN2CCC(c3n[nH]c4nccnc34)CC2)cc1F,-3.35,9.46,4.38,-4.91,0.593,-1.16,19.8,7.61,1.07,6.49,-18.1
CNC(=O)C1Cn2ccnc2C2(CCN(Cc3cccc(C)n3)CC2)O1 (stereo not given),-2.65,2.7,2.26,-4.02,-6.35,-8.6,9.41,0.488,4.32,10.3,0.265
O=c1nc(CNc2ccccc2)[nH]n1Cc1ccccc1,-3.5,7.89,10.7,0.216,-4.58,-1.18,19.5,3.25,9.57,13,-4.75
